# How the values were obtained:
# Test in all cases: DAPPL (digital affinity profiling via proximity ligation, sequencing); 10 mM Tris-HCl pH 7.5, 50 mM NaCl, 1 mM DTT, 4% glycerol, room temperature, 30 min; GST-TFs on glutathione beads, 16-mer random dsDNA library, 0.1% formaldehyde crosslink after washing; high values mean tight binding
# Settings in all cases: protein: recombinant; tags: N-terminal GST; dsDNA, one strand shown
# [1] = molecular target: T1, FLI1 (Homo sapiens, UniProt Q01543 1-452)
# T1 sequence: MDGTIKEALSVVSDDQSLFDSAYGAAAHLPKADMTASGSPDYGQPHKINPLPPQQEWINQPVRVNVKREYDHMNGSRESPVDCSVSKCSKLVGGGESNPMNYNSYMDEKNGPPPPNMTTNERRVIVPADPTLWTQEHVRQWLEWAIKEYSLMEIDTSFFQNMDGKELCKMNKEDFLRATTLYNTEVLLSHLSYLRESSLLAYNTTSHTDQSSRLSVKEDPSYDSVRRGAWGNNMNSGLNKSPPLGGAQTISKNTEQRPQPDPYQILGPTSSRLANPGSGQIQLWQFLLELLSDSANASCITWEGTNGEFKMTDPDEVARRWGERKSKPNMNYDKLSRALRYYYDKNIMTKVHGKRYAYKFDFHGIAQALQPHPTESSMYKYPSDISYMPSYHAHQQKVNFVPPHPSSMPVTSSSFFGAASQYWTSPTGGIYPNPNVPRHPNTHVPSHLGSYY
# Method in brief: (§1)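 Beads coated with glutathione captured GST-fused human transcription factors that had been expressed in yeast, and the factors were then given DNA barcodes and pooled with a tag-only sample. The pools were incubated with 200 nmole of a random double-stranded 16-mer DNA library in Tris/NaCl/DTT/glycerol buffer for 30 min at room temperature, washed, crosslinked with 0.1% formaldehyde and proximity-ligated with BsaI/T4 ligase at 37 °C for 1 h. PCR amplification and Illumina NextSeq500 sequencing came last. Binding signal is each hexamer's read frequency for a factor divided by its frequency for the tag-only sample.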
# [2] = molecular target: T2, ELK1 (Homo sapiens, UniProt P19419 1-428)
# T2 sequence: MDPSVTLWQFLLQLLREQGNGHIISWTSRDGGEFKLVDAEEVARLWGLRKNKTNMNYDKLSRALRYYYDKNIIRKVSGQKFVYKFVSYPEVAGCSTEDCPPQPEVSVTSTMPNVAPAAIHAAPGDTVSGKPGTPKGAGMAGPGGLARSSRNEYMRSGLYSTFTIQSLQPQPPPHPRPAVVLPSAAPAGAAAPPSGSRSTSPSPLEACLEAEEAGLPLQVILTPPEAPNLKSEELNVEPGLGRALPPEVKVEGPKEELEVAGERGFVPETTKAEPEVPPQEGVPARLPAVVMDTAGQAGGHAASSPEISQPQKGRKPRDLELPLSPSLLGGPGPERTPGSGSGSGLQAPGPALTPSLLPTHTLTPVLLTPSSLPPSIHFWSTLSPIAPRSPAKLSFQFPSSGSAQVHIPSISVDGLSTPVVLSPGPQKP
# Method in brief: as §1
# [3] = molecular target: T3, GABPA (Homo sapiens, UniProt Q06546 1-454)
# T3 sequence: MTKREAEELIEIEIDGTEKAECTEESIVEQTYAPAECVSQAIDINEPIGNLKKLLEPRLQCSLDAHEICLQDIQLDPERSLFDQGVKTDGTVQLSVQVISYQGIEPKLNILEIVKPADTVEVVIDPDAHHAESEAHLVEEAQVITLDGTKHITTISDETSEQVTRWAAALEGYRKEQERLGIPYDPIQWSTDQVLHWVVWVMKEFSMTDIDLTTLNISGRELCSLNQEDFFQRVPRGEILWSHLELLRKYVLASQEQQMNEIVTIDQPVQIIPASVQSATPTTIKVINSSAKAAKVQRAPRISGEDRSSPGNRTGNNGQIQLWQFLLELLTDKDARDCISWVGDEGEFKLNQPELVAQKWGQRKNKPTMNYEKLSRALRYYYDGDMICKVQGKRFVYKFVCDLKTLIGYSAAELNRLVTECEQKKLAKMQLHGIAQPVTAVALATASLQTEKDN
# Method in brief: as §1
# [4] = molecular target: T4, ERG (Homo sapiens, UniProt P11308 1-479)
# T4 sequence: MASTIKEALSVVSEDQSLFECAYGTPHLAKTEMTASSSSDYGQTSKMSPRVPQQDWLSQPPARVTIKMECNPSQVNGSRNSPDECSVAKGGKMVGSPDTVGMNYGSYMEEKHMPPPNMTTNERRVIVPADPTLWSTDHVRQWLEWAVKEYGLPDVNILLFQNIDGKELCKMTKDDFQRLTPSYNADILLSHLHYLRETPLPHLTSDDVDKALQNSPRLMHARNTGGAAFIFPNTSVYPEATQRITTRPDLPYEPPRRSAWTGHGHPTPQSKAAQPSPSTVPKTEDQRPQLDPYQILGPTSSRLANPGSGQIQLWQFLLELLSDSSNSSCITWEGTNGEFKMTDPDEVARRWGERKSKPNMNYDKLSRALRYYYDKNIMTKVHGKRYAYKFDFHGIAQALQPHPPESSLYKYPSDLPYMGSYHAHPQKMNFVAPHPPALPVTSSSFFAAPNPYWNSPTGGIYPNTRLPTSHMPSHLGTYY
# Method in brief: as §1
# [5] = molecular target: ELF1 (Homo sapiens, UniProt P32519 1-619)
# Sequence of ELF1 (P32519 whole entry): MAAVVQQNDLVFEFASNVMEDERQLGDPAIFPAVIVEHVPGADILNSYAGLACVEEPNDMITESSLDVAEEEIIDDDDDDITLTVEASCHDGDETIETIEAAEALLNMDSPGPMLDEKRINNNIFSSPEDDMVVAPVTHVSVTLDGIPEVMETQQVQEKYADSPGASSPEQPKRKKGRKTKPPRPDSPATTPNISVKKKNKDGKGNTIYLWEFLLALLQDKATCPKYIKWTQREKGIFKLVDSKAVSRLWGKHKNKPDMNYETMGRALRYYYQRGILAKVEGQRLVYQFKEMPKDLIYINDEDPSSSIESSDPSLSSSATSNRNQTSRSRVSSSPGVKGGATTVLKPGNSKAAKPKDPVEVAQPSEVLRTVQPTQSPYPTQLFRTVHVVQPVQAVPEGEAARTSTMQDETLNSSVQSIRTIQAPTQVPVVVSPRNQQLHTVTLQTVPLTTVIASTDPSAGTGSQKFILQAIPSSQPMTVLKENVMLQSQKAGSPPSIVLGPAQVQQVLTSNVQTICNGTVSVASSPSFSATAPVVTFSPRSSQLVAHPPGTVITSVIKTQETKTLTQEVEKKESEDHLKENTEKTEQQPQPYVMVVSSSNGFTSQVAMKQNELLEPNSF
# Method in brief: as §1
# [6] = molecular target: T5, EHF (Homo sapiens, UniProt Q9NZC4 1-300)
# T5 sequence: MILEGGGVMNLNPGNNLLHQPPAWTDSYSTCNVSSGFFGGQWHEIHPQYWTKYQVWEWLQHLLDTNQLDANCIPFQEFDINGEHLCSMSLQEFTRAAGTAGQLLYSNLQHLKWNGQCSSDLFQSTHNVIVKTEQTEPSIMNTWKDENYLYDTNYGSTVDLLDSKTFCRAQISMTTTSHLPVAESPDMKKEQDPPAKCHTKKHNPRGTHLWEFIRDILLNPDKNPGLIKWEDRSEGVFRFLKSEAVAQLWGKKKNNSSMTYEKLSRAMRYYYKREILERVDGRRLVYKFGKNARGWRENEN
# Method in brief: as §1
# [7] = molecular target: SPI1 (Homo sapiens, UniProt P17947 1-270)
# Method in brief: as §1
# [8] = molecular target: SPIB (Homo sapiens, UniProt Q01892 1-262)
# Sequence of SPIB (Q01892 whole entry): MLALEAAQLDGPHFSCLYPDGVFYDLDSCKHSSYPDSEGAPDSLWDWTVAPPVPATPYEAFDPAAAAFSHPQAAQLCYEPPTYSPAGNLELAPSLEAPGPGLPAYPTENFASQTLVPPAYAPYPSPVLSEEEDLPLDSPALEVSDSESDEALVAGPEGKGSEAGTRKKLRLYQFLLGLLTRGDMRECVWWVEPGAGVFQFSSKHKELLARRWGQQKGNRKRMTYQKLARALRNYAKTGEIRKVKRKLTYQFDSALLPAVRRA
# Method in brief: as §1
# [9] = molecular target: T6, ELK3 (Homo sapiens, UniProt P41970 1-407)
# T6 sequence: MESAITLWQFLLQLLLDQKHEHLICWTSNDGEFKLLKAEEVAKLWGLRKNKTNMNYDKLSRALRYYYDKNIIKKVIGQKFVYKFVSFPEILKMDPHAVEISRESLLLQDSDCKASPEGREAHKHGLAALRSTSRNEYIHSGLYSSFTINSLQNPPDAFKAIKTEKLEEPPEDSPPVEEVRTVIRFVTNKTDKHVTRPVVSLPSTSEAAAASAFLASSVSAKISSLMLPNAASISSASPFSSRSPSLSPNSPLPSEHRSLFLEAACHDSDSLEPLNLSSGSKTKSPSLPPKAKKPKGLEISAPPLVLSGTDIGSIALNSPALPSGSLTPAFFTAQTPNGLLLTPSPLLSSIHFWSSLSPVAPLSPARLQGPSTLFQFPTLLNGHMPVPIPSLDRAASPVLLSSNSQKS
# Method in brief: as §1
# [10] = molecular target: SPI1 (Homo sapiens, UniProt P17947 1-270); remark: listed apart in the source
# Method in brief: as §1
Sequence,binding signal [1],binding signal [2],binding signal [3],binding signal [4],binding signal [5],binding signal [6],binding signal [7],binding signal [8],binding signal [9],binding signal [10]
TTTCCG,"3.86 fold enrichment (6-mer frequency, TF over GST control)","3.68 fold enrichment (6-mer frequency, TF over GST control)","3.28 fold enrichment (6-mer frequency, TF over GST control)","4.93 fold enrichment (6-mer frequency, TF over GST control)","3.41 fold enrichment (6-mer frequency, TF over GST control)","3.75 fold enrichment (6-mer frequency, TF over GST control)","3.47 fold enrichment (6-mer frequency, TF over GST control)","3.89 fold enrichment (6-mer frequency, TF over GST control)","4.01 fold enrichment (6-mer frequency, TF over GST control)",
ACATTT,"1.63 fold enrichment (6-mer frequency, TF over GST control)","1.48 fold enrichment (6-mer frequency, TF over GST control)","1.43 fold enrichment (6-mer frequency, TF over GST control)","1.56 fold enrichment (6-mer frequency, TF over GST control)","1.46 fold enrichment (6-mer frequency, TF over GST control)","1.49 fold enrichment (6-mer frequency, TF over GST control)",,"1.53 fold enrichment (6-mer frequency, TF over GST control)","1.36 fold enrichment (6-mer frequency, TF over GST control)","1.41 fold enrichment (6-mer frequency, TF over GST control)"
ATTGGT,"1.31 fold enrichment (6-mer frequency, TF over GST control)","1.34 fold enrichment (6-mer frequency, TF over GST control)","1.14 fold enrichment (6-mer frequency, TF over GST control)","1.19 fold enrichment (6-mer frequency, TF over GST control)","1.22 fold enrichment (6-mer frequency, TF over GST control)","1.28 fold enrichment (6-mer frequency, TF over GST control)",,"1.33 fold enrichment (6-mer frequency, TF over GST control)","1.33 fold enrichment (6-mer frequency, TF over GST control)","1.25 fold enrichment (6-mer frequency, TF over GST control)"
TAACAC,"1.26 fold enrichment (6-mer frequency, TF over GST control)","1.2 fold enrichment (6-mer frequency, TF over GST control)","1.24 fold enrichment (6-mer frequency, TF over GST control)","1.19 fold enrichment (6-mer frequency, TF over GST control)","1.23 fold enrichment (6-mer frequency, TF over GST control)","1.21 fold enrichment (6-mer frequency, TF over GST control)",,"1.25 fold enrichment (6-mer frequency, TF over GST control)","1.15 fold enrichment (6-mer frequency, TF over GST control)","1.18 fold enrichment (6-mer frequency, TF over GST control)"
GCTCAA,"1.05 fold enrichment (6-mer frequency, TF over GST control)","1.1 fold enrichment (6-mer frequency, TF over GST control)","1.05 fold enrichment (6-mer frequency, TF over GST control)","1.15 fold enrichment (6-mer frequency, TF over GST control)","1.09 fold enrichment (6-mer frequency, TF over GST control)","1.13 fold enrichment (6-mer frequency, TF over GST control)",,"1.1 fold enrichment (6-mer frequency, TF over GST control)","1.01 fold enrichment (6-mer frequency, TF over GST control)","1.09 fold enrichment (6-mer frequency, TF over GST control)"
AAATAC,"1.3 fold enrichment (6-mer frequency, TF over GST control)","1.27 fold enrichment (6-mer frequency, TF over GST control)","1.43 fold enrichment (6-mer frequency, TF over GST control)","1.43 fold enrichment (6-mer frequency, TF over GST control)","1.36 fold enrichment (6-mer frequency, TF over GST control)","1.39 fold enrichment (6-mer frequency, TF over GST control)",,"1.36 fold enrichment (6-mer frequency, TF over GST control)","1.37 fold enrichment (6-mer frequency, TF over GST control)","1.41 fold enrichment (6-mer frequency, TF over GST control)"
TCTTTC,"1.43 fold enrichment (6-mer frequency, TF over GST control)","1.27 fold enrichment (6-mer frequency, TF over GST control)","1.41 fold enrichment (6-mer frequency, TF over GST control)","1.3 fold enrichment (6-mer frequency, TF over GST control)","1.37 fold enrichment (6-mer frequency, TF over GST control)","1.43 fold enrichment (6-mer frequency, TF over GST control)",,"1.41 fold enrichment (6-mer frequency, TF over GST control)","1.39 fold enrichment (6-mer frequency, TF over GST control)","1.51 fold enrichment (6-mer frequency, TF over GST control)"
CTAACC,"1.12 fold enrichment (6-mer frequency, TF over GST control)","1.23 fold enrichment (6-mer frequency, TF over GST control)","1.09 fold enrichment (6-mer frequency, TF over GST control)","1.16 fold enrichment (6-mer frequency, TF over GST control)","1.12 fold enrichment (6-mer frequency, TF over GST control)","1.17 fold enrichment (6-mer frequency, TF over GST control)",,"1.08 fold enrichment (6-mer frequency, TF over GST control)","1.29 fold enrichment (6-mer frequency, TF over GST control)","1.14 fold enrichment (6-mer frequency, TF over GST control)"
